Data published in the supplement of paper PMC8728848.
The entries come from a sample that favours the strongest signals as a whole.

Experiments:
Experiment in all cases: glycan array binding signal (z-score within array); higher = stronger binding
Conditions in all cases: glycan notation: IUPAC condensed, linker removed; mutation: Y228W
[1] = target: Fuc(a1-2)Gal(b1-3)GlcNAc(b1-3)[Neu5Ac(a2-6)Gal(b1-4)GlcNAc(b1-6)]Gal(b1-4)Glc
Method in brief: (§1)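 Glycan array data were curated from 3228 arrays in the Consortium for Functional Glycomics database and kept only where the protein sequence was available. Glycan names were converted to IUPAC-condensed notation, and columns mapping to the same glycan were averaged. The binding signal is a within-array Z-score, averaged across arrays of the same protein sequence at different concentrations or buffers and across linkers. Negative Z-scores can be read as non-binding.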

Fuc(a1-2)Gal(b1-4)Glc = target: Fuc(a1-2)Gal(b1-4)Glc
Method in brief: as §1

[2] = target: Fuc(a1-2)Gal(b1-4)GlcNAc(b1-3)Gal(b1-4)GlcNAc(b1-2)Man(a1-3)[Fuc(a1-2)Gal(b1-4)GlcNAc(b1-3)Gal(b1-4)GlcNAc(b1-2)Man(a1-6)]Man(b1-4)GlcNAc(b1-4)GlcNAc
Method in brief: as §1

[3] = target: Fuc(a1-2)Gal(b1-4)GlcNAc(b1-3)[Fuc(a1-3)[Gal(b1-4)]GlcNAc(b1-6)]Gal(b1-4)Glc
Method in brief: as §1

[4] = target: Fuc(a1-2)Gal(b1-4)GlcNAc(b1-6)GalNAc
Method in brief: as §1

[5] = target: Fuc(a1-2)Gal(b1-4)[Fuc(a1-3)]GlcNAc(b1-3)GalNAc
Method in brief: as §1

[6] = target: Fuc(a1-2)[Gal(a1-3)]Gal(b1-3)GlcNAc(b1-3)GalNAc
Method in brief: as §1

[7] = target: Fuc(a1-2)[Gal(a1-3)]Gal(b1-4)GlcNAc(b1-2)Man
Method in brief: as §1

[8] = target: Fuc(a1-2)[Gal(a1-3)]Gal(b1-4)[Fuc(a1-3)]GlcNAc
Method in brief: as §1

[9] = target: Fuc(a1-2)[GalNAc(a1-3)]Gal(b1-4)[Fuc(a1-3)]GlcNAc
Method in brief: as §1

[10] = target: Fuc(a1-2)[GalNAc(a1-3)]Gal(b1-4)[Fuc(a1-3)]GlcNAc(b1-3)GalNAc
Method in brief: as §1

[11] = target: Fuc(a1-3)[Gal(b1-4)]GlcNAc(b1-2)Man(a1-3)[Fuc(a1-3)[Gal(b1-4)]GlcNAc(b1-2)Man(a1-6)]Man(b1-4)GlcNAc(b1-4)[Fuc(a1-6)]GlcNAc
Method in brief: as §1

[12] = target: Fuc(a1-3)[Gal(b1-4)]GlcNAc(b1-3)Gal(b1-4)[Fuc(a1-3)]GlcNAc(b1-3)Gal(b1-4)[Fuc(a1-3)]GlcNAc
Method in brief: as §1

[13] = target: Fuc(a1-3)[Gal3S(b1-4)]GlcNAc6S
Method in brief: as §1

[14] = target: Gal(a1-3)Gal(b1-4)GlcNAc(b1-6)GalNAc
Method in brief: as §1

[15] = target: Gal(a1-3)[Gal(a1-4)]Gal(b1-4)GlcNAc
Method in brief: as §1

Gal(a1-4)Gal(b1-4)GlcNAc = target: Gal(a1-4)Gal(b1-4)GlcNAc
Method in brief: as §1

Gal(b1-3)Gal(b1-4)GlcNAc = target: Gal(b1-3)Gal(b1-4)GlcNAc
Method in brief: as §1

Gal(b1-3)GalNAc = target: Gal(b1-3)GalNAc
Method in brief: as §1

Gal(b1-3)GalNAc(b1-3)Gal = target: Gal(b1-3)GalNAc(b1-3)Gal
Method in brief: as §1

[16] = target: Gal(b1-3)GalNAc(b1-4)Gal(b1-4)Glc
Method in brief: as §1

[17] = target: Gal(b1-3)GalNAc(b1-4)[Neu5Ac(a2-3)]Gal(b1-4)Glc
Method in brief: as §1

Gal(b1-3)GlcNAc = target: Gal(b1-3)GlcNAc
Method in brief: as §1

Gal(b1-3)GlcNAc(b1-2)Man = target: Gal(b1-3)GlcNAc(b1-2)Man
Method in brief: as §1

[18] = target: Gal(b1-3)GlcNAc(b1-3)Gal(b1-4)GlcNAc
Method in brief: as §1

[19] = target: Gal(b1-3)GlcNAc(b1-3)Gal(b1-4)GlcNAc(b1-2)Man(a1-3)[Gal(b1-3)GlcNAc(b1-3)Gal(b1-4)GlcNAc(b1-2)Man(a1-6)]Man(b1-4)GlcNAc(b1-4)GlcNAc
Method in brief: as §1

[20] = target: Gal(b1-4)GlcNAc(a1-6)Gal(b1-4)GlcNAc
Method in brief: as §1

[21] = target: Gal(b1-4)GlcNAc(b1-2)Man(a1-3)[Gal(b1-4)GlcNAc(b1-2)Man(a1-6)]Man(b1-4)GlcNAc(b1-4)[Fuc(a1-6)]GlcNAc
Method in brief: as §1

[22] = target: Gal(b1-4)GlcNAc(b1-2)[Gal(b1-4)GlcNAc(b1-6)]Man(a1-6)[GlcNAc(b1-4)][Gal(b1-4)GlcNAc(b1-2)Man(a1-3)]Man(b1-4)GlcNAc(b1-4)GlcNAc
Method in brief: as §1

B1: Epa1-NP-mutant-Y228W (Candida glabrata), Q6VBJ0 (protein)
chain: MILNPALFLNKCVCIYTTLILLLLTNGGYATSSNDISLASKDPTTFPLGCSPDITTPKKGLSMELYSYDFRKKGSYPCWDAAYLDPNYPRTGYKSHRLLAKVDGVTGNINFYYHATKGCTPQLGHLPASYNYPKPLTMTNFTMLLYGYFRPKVTGFHTFTISADDLLFVNFGAGNAFDCCRRDSSADHFGNYQAYAIWGSKTAKDELTVHLDAGVYYPIRLFYNNREWDGALSFTFKTESNENTVSDFSEYFFSLDDTEEGCPGLISYDSSCASVKTSKIIGIDYHTETPNENLVPITKTIYHLGIPCTGTTTTPLCGSGFYDPLANKCVTINTSSTSSVTKTTSHTTSKEVSFHSSISSQKTLIPKSIPSPYGPIKSQSIPTEMETSSEISSSEYAFSDVISTPSHSPYTKKHSSLNSSSYTSTVIHSLTSYSISQGIFSTSLSEQNITSKSSTDKFSTATSMSNNITQSSIIISQFSTNNENYTTTSMHTSSDKISTETLNNSISTTTSILFSNSSTILKNNTTIISSDKDTHYHPVNPTIVCSTNKTEIICASITQPSISNSNNHWSSSVLKFNSTTVRSTLPSSAGSNETSINVPFSSSTESNTSTSSTSTSNSKMVRSTLPSSAGSNETSISVPFSSSTESNTSTSSTSTSNSKMVRSTLPSSAGSNETSINVPFSSSTESNTSTSSTSTSNSKTVRSTPFSSAGIIMTSLSQRNNKSASSYASSNSKCYNTADSCRKVHSTPSYLLTSSYTSEGVDYDCSLVSTKLKINDTNCVNNKHTTKSCLKTSVTTTIPTLEIKTARKSSSNTIGLHSYPTSSPNKSISSAPIIGYISSFKTIKTASPSYQTSDLTTITTITSLNNPGSTAVENTHESNDKSRKTSSNDISSKHSVIKETKDAVESSNKSHQTNTLKCSSIIIASSSHNSYESLGGTTLTLTLSKVYSPQNNDTLPFLEISEVNPSRTVLPESSKMMQYLTSTEERNKTARNTIATNIVSISTFHFEGEGNAIRMGYTQLLLMLIGIIVMNIGT
glycan array binding signal (z-score) [1]: -0.437 | glycan array binding signal (z-score) (Fuc(a1-2)Gal(b1-4)Glc): -0.146 | glycan array binding signal (z-score) [2]: 0.051 | glycan array binding signal (z-score) [3]: -0.169 | glycan array binding signal (z-score) [4]: 0.006 | glycan array binding signal (z-score) [5]: -0.204 | glycan array binding signal (z-score) [6]: -0.019 | glycan array binding signal (z-score) [7]: -0.304 | glycan array binding signal (z-score) [8]: -0.288 | glycan array binding signal (z-score) [9]: -0.138 | glycan array binding signal (z-score) [10]: -0.1 | glycan array binding signal (z-score) [11]: 0.029 | glycan array binding signal (z-score) [12]: -0.169 | glycan array binding signal (z-score) [13]: 0.109 | glycan array binding signal (z-score) [14]: -0.035 | glycan array binding signal (z-score) [15]: -0.336 | glycan array binding signal (z-score) (Gal(a1-4)Gal(b1-4)GlcNAc): -0.087 | glycan array binding signal (z-score) (Gal(b1-3)Gal(b1-4)GlcNAc): 7.29 | glycan array binding signal (z-score) (Gal(b1-3)GalNAc): 2.78 | glycan array binding signal (z-score) (Gal(b1-3)GalNAc(b1-3)Gal): 2.53 | glycan array binding signal (z-score) [16]: 15 | glycan array binding signal (z-score) [17]: 4.99 | glycan array binding signal (z-score) (Gal(b1-3)GlcNAc): -0.24 | glycan array binding signal (z-score) (Gal(b1-3)GlcNAc(b1-2)Man): -0.27 | glycan array binding signal (z-score) [18]: -0.333 | glycan array binding signal (z-score) [19]: -0.274 | glycan array binding signal (z-score) [20]: 3.19 | glycan array binding signal (z-score) [21]: 0.093 | glycan array binding signal (z-score) [22]: -0.205
